Compound activity from PubChem.
This is one part of a sample in which hits are shown more often than they occur.
D1 mod – allosteric modulators of human D1 dopamine receptor; P21728; HEK293 D1, CRE-luciferase, dopamine EC30 potentiation; actives deviate in either direction; B-score at 10 µM; 5.9% of 58,000 active; AID 641;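 active means luminescence count or its row- and column-corrected plate score outside the 99.7% band of the plate's sample wells, on either side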
Target sequence (P21728 whole entry, looked up): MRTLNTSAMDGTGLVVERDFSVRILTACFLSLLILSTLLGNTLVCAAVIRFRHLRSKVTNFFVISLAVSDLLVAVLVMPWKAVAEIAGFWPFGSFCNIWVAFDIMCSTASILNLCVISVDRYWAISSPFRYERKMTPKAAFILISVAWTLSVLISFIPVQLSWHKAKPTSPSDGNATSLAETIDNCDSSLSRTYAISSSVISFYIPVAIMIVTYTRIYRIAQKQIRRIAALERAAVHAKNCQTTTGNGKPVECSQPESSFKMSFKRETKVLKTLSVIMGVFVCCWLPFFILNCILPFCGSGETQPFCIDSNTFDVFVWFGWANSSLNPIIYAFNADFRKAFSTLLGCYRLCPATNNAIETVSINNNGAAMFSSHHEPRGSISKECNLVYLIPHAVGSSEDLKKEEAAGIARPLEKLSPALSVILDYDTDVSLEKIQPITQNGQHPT
ROCK2 blocker – inhibitors of human Rho kinase 2 | purified ROCK2, Kinase-Glo ATP depletion luminescence | inhibition, % at 6 µM | 0.35% of 60,000 active | AID 604;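 active means inhibition above the screen-wide mean inhibition plus 3 SD, cut at about 18% in these data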;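 further: plate controls were DMSO wells for no effect and Y-27632 control wells after no-enzyme background subtraction for full effect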
PKA inh – blocks human protein kinase A activity | PKA Kemptide phosphorylation, Kinase-Glo ATP luminescence | P17612 | inhibition, % at 6 µM | 0.1% of 65,000 active;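 active means inhibition above the screen-wide mean inhibition plus 3 SD, cut at about 21% in these data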
hDAT+cocaine – modulates human dopamine transporter uptake under cocaine; B-score at 10 µM; 1.3% of 110,000 active; LLC-PK1 hDAT cells, [14C]-dopamine uptake with cocaine IC80; actives deviate in either direction;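 active means Z score or B-score, a plate-position-corrected score, falls beyond the plate's 99.7% confidence bounds, in either direction; inactive means both scores lie inside the 99.7% bounds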;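 further: scored against the spread of the other compound wells on the same plate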
D1 mod confirm – confirmation of human D1 dopamine receptor allosteric modulators; shares compounds with D1 mod; HEK293 D1 CRE-luciferase, dopamine EC30 potentiation; hits give high values; luminescence at 10 µM; 88% of 2,200 active;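 active means luminescence in either of two replicates above the same-plate mean plus 3 SD of the low-dose dopamine control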
D1 ag no DA – activates D1 CRE-luciferase signal without dopamine present | shares compounds with D1 mod | HEK293 D1 CRE-luciferase, luminescence, no dopamine; hits give high values | luminescence at 10 µM | 0.8% of 1,900 active | AID 646; in the data active means luminescence above about 3900
Isoprot counter – alters isoproterenol CRE-luciferase response in HEK293 cells. shares compounds with D1 mod. HEK293 D1 CRE-luciferase, isoproterenol EC30 counter-screen. calls only at 10 µM. 63% of 2,200 active. AID 647;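 active means luminescence in either replicate above plate mean of wells with a partly effective reference agonist dose plus 3 SD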;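 further: isoproterenol raises cAMP through native beta-adrenoceptor Gs so signal bypasses D1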
The depositor's hits bear a star; i = inactive; · = no result given; + = active, no number.

SMILES | D1 mod | ROCK2 blocker | PKA inh | hDAT+cocaine | others
CC(C)[C@@]1(NC(=O)[C@@H]2C=C3c4cccc5[nH]cc(c45)C[C@H]3N(C)C2)O[C@@]2(O)[C@@H]3CCCN3C(=O)[C@H](Cc3ccccc3)N2C1=O | 34* | 13 | -6 | · | D1 mod confirm=18320*;D1 ag no DA=19392*;Isoprot counter=+
CCn1nc(-c2cccs2)nc2c(=O)n(C)c(=O)nc1-2 | · | 69* | 2 | ·
O=C1NC(=O)C2(Cc3c(nc4ccccn4c3=O)N3CCCCCC32)C(=O)N1Cc1ccccc1 (stereo unspecified) | -0.31 | -1 | 1 | 2.5*
CN1CC2=CC(O)CC3Oc4c(O)ccc(c4[C@]23C)C1 (stereo partly specified) | · | · | · | 1.6
COC(=O)C1=C(c2ccccc2)C[C@@H]2CC[C@H]1N2C(=O)N1CCCC1 | · | · | · | -0.041
Cc1ccc2c(c1)C1CN(C)CCC1N2C(=O)Nc1cccc(Cl)c1 (stereo unspecified) | · | · | · | 3.4*
CCOC(=O)c1c(C)n(Cc2ccccc2)c2ccc(OCC(O)Cn3nc(C)cc3C)cc12 (stereo unspecified) | · | · | · | 0.64
COC(=O)CC(=O)c1ccc2c(c1)OCO2 | · | · | · | 1.2
O=C(CN1CCN(Cc2cccc(Cl)c2)C1=O)N1CCC2(CC1)OCCO2 | 0.19 | · | -8 | -0.71
CCC(=O)O[C@@H]1[C@@H](OC(C)=O)[C@@]2(O)C(C[C@H](O)C2(C)C)[C@](C)(O)[C@H]2CC[C@@H]3[C@@H](O)[C@]12C[C@@]3(C)O (stereo partly specified) | · | · | · | -0.23
CCCCOCCCn1c(N)c(C(=O)OCCOC)c2nc3ccccc3nc21 | -1 | 6 | 1 | 1.2*
CCC(=NC1CC1)c1c(O)n(C2CCCCC2)c(=O)[nH]c1=O | 17* | 6 | 4 | -0.68 | D1 mod confirm=12336*;D1 ag no DA=1856;Isoprot counter=+
CCN1CCN(c2nc3ccccc3s2)CC1 | · | · | · | -0.1
CCC(=NCCC1=CCCCC1)c1c(O)[nH]c(=O)[nH]c1=O | 5.4* | 4 | 13 | -0.41 | D1 mod confirm=16104*;D1 ag no DA=1808;Isoprot counter=+
O=C(CCCN1CCC2(CC1)C(=O)NCN2c1ccccc1)c1ccc(F)cc1 | -6.5* | -9 | -5 | 0.55
CCC(=NCc1cccnc1)c1c(O)n(Cc2ccccc2)c(=O)[nH]c1=O | 4.8* | 0 | -7 | -0.002 | D1 mod confirm=11204*;D1 ag no DA=1512;Isoprot counter=+
CCN1C[C@@]2(COC)C3[C@@H](OC)[C@H]4[C@@H]1[C@@]3(C1C[C@H]3[C@H](OC(C)=O)C1[C@]4(OC(C)=O)C[C@H]3OC)[C@@H](OC)C[C@H]2OC(C)=O (stereo partly specified) | · | · | · | -0.1
N[C@@H](Cc1c[nH]c2ccccc12)c1nnc(SCc2ccc(Cl)cc2)o1 | -1 | -2 | -10 | -8.5*
COC(=O)C1=C(c2cc3ccccc3s2)C[C@@H]2CC[C@H]1N2C(=O)NCc1ccco1 | · | · | · | -1
COc1cc2c(cc1OC)C13CCN4CC5=CCOC6CC(=O)N2C1C6C5CC43 (stereo unspecified) (tested in a mixture with another compound) | · | · | · | -0.34
COc1ccccc1CN1CCN(C(=O)COc2ccccc2)CC1 | 0.23 | -8 | 0 | 0.33
COc1cccc(CN2CCN(C(=O)COc3ccc4ccccc4c3)CC2)c1 | · | 4 | 7 | 2.4*
CCCC[N+]1(C)[C@@H]2CC(OC(=O)[C@H](CO)c3ccccc3)C[C@H]1[C@@H]1O[C@@H]12 (stereo partly specified) | · | · | · | -0.43
OC(c1ccc(F)cc1)(c1ccc(F)cc1)[C@@H]1CCCN1 | · | · | · | -3.2
COCC(C)OC(=O)c1c(N)n(Cc2ccco2)c2nc3ccccc3nc12 (stereo unspecified) | 12* | 7 | 5 | 1.5
SMILES | D1 mod | ROCK2 blocker | PKA inh | hDAT+cocaine | others
CC(=NCc1cccnc1)c1c(O)n(Cc2ccccc2)c(=O)[nH]c1=O | 2.1 | 1 | -1 | 1.5
C[C@H]1OC[C@@H](C[N+](C)(C)C)O1 | 5.7* | -7 | -14 | -0.53 | D1 mod confirm=10372*;Isoprot counter=i
Cc1[nH]c2ccccc2c1C1=CCNCC1 | -1 | 26* | 18 | 0.78
CCCCn1c(=O)c(C(=O)Nc2cnccn2)c(O)c2ccccc21 | 6.8* | 2 | 3 | 0.054 | D1 mod confirm=8352*;D1 ag no DA=1312;Isoprot counter=i
CCC1(CC)C(=O)NC(=NCCc2c[nH]c3ccccc23)NC1=O | 4.8* | -3 | -6 | -2.2 | D1 mod confirm=6976*;D1 ag no DA=1520;Isoprot counter=i
OC(Cn1c2ccccc2c2ccccc21)C[n+]1cccc2ccccc21 (stereo unspecified) | · | · | · | -0.2
CC1(C)CN=C(Nc2nc3ccccc3s2)S1 | 2.9* | 4 | 0 | -0.52 | D1 mod confirm=8344*;D1 ag no DA=1008;Isoprot counter=i
COc1cc(N)c(Cl)cc1C(=O)NC1CN2CCC1CC2 (stereo unspecified) | · | · | · | 0.008
COc1ccccc1NC1=NCCS1 | · | · | · | 0.75
Cc1ccc(S(=O)(=O)N[C@@H](CCCCN)C(=O)CCl)cc1 | · | · | · | -1
C[C@@H]1O[C@@H](O[C@H]2C[C@@H](O)[C@]3(CO)[C@H]4[C@H](O)C[C@]5(C)[C@@H](C6COC(=O)C6)CC[C@]5(O)[C@@H]4CC[C@]3(O)C2)[C@H](O)[C@H](O)[C@H]1O (stereo partly specified) | · | · | · | -6.4*
CCCNC(=O)c1c(N)n(CC2CCCO2)c2nc3ccccc3nc12 (stereo unspecified) | -0.19 | -9 | -6 | -8.9*
O=c1c2ccccc2nc(-c2cccs2)n1-c1ccccc1 | · | · | · | -0.05
CC(C(=O)Nc1ccc(Br)cc1C(=O)c1ccccc1)N1CCOCC1 (stereo unspecified) | · | · | · | 0.84
O=C1CN=C(c2ccccc2)c2oc3ccc(Br)cc3c2N1 | 7.4* | 1 | -1 | 1.6 | D1 mod confirm=15276*;Isoprot counter=+
O=C(Cn1ncc2c3ccccc3n(Cc3cccc(Cl)c3)c2c1=O)N1CCC2(CC1)OCCO2 | 1.4 | 4 | 5 | 6*
COC(=O)c1c(C)[nH]c(C(=O)C(Cc2ccccc2)N(C)C)c1C (stereo unspecified) | 9.7* | 5 | 8 | -0.32 | D1 mod confirm=4780;D1 ag no DA=1584;Isoprot counter=i
CC(C)[N+](C)(CCC(C(N)=O)(c1ccccc1)c1ccccc1)C(C)C | · | · | · | -0.13
O=c1c2ccccc2nc(-c2ccc(-c3ccccc3)cc2)n1-c1ccncc1 | · | · | · | 0.0075
COc1ccc(-c2cc(=O)c3c(OC)c(OC)c(OC)cc3o2)cc1 | · | · | · | 4.7*
Nc1c(C(=O)OC2CCCCC2)c2nc3ccccc3nc2n1CC1CCCO1 (stereo unspecified) | -1.5 | 4 | 6 | 3.4*
Cc1ccc(N(C)C(=O)Oc2ccc(C(=O)c3ccc(Cl)cc3)cc2)cc1 | · | · | · | -0.5
COC1CC(OC2CCC3(C)C(CCC4C3CCC3(C)C(C5=CC(=O)OC5)C(OC(C)=O)CC43O)C2)OC(C)C1OC1OC(COC2OC(CO)C(O)C(O)C2O)C(O)C(O)C1O (stereo unspecified) | · | · | · | -8.9*
COC(=O)C1=C(c2cc3ccccc3s2)C[C@@H]2CC[C@H]1N2C(=O)N1CCCC1 | · | · | · | 0.7
